Results: PubChem BioAssay (NCI)
This is part of a sample that, as a whole, favours compounds with a hit. Of some 83,000 tested, about 20% had one in any assay.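 Percent growth is the endpoint: 0 to 100 indicates growth inhibition (40 means 60% inhibition), 0 means no net growth, and negative values indicate cell death.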 Unmarked numbers belong to inactive results. The source made the active and inactive calls. How the source made its calls: active means growth percent below 10; inactive means the rest.

What was measured:
Test in all cases: NCI-60 one-dose screen, 48 h (100 = growth as untreated, 0 = no growth, -100 = all killed)
Details in all cases: 10 µM unless noted
HCT-15 colon = test system: HCT-15 colon
HT29 colon = test system: HT29 colon
SNB-75 CNS = test system: SNB-75 CNS
SNB-19 CNS = test system: SNB-19 CNS
U251 CNS = test system: U251 CNS
PC-3 prostate = test system: PC-3 prostate
SK-MEL-5 melanoma = test system: SK-MEL-5 melanoma
LOX IMVI melanoma = test system: LOX IMVI melanoma
SK-MEL-28 melanoma = test system: SK-MEL-28 melanoma
SK-MEL-2 melanoma = test system: SK-MEL-2 melanoma
EKVX NSCLC = test system: EKVX NSCLC
SN12C renal = test system: SN12C renal
UO-31 renal = test system: UO-31 renal
TK-10 renal = test system: TK-10 renal
ACHN renal = test system: ACHN renal
CAKI-1 renal = test system: CAKI-1 renal
A498 renal = test system: A498 renal
CCRF-CEM leukemia = test system: CCRF-CEM leukemia
MOLT-4 leukemia = test system: MOLT-4 leukemia

Structure (SMILES) | growth (HCT-15 colon) | growth (HT29 colon) | growth (SNB-75 CNS) | growth (SNB-19 CNS) | growth (U251 CNS) | growth (PC-3 prostate) | growth (SK-MEL-5 melanoma) | growth (LOX IMVI melanoma) | growth (SK-MEL-28 melanoma) | growth (SK-MEL-2 melanoma) | growth (EKVX NSCLC) | growth (SN12C renal) | growth (UO-31 renal) | growth (TK-10 renal) | growth (ACHN renal) | growth (CAKI-1 renal) | growth (A498 renal) | growth (CCRF-CEM leukemia) | growth (MOLT-4 leukemia)
CC1(c2ccccc2)OC1C(=O)O (stereo unspecified) | 106% | 102% | 91.6% | 109% | 117% | 106% | 103% | 97.4% | 98.7% | 107% | 107% | 106% | 84.5% | 102% | 102% | 94% | 109% | 101% | 101%
COc1cc2ncnc(Nc3ccc(OCc4cccc(F)c4)c(Cl)c3)c2cc1NC(=O)C1CCCC1 | 80.2% | 82.3% | 69.2% | 83.3% | 91.8% | 63.3% | 95% | 87.5% | 90.1% | 86.2% | 37.6% | 85.2% | 30.5% | 18.4% | 47.6% | 55.9% | 20.8% | 92.6% | 84%
C[C@H]1OC(=O)/C=C/[C@@H](O)[C@@H](O)CCCCCCCC[C@@H]1O | 101% | 87% | 90.5% | 100% | 90.2% | 85.2% | 98% | 102% | 108% | 102% | 99.6% | 101% | 82.6% | 96.9% | 100% | 96.3% | 71.1% | 62.4% | 106%
C[Si](C)(C)Cc1ccccc1 | 110% | 114% | 87.8% | 116% | 114% | 105% | 108% | 102% | 128% | 163% | 110% | 108% | 95.9% | 122% | 106% | 98.5% | 164% | -49.7% (active) | 118%
COC(c1ccccc1)(c1ccccc1)c1ccccc1 | 104% | 100% | 87.7% | 96% | 107% | 102% | 103% | 99.2% | 109% | 118% | 85.3% | 97% | 105% | 123% | 101% | 72.1% | 104% | 131% | 123%
Cn1c(=O)c2c(nc(N3CCCC3)n2C)n(C)c1=O | 103% | 94.5% | 89.9% | 106% | 87.5% | 91.2% | 102% | 96.5% | 104% | 97.4% | 98.9% | 102% | 93.8% | 85.3% | 106% | 93.8% | 81.9% | 105% | 95.1%
N#Cc1cnc2cc(OC[C@@H](O)CO)c(NC(=O)C3CCCC3)cc2c1Nc1ccc(OCc2cccc(F)c2)c(Cl)c1 | 29.4% | -11.3% (active) | -0.333% (active) | 65.3% | 61.9% | -58.9% (active) | 61.5% | -84.8% (active) | -85.2% (active) | -56.9% (active) | -36.8% (active) | 13.8% | 35.3% | 29.5% | 40.2% | 59.4% | 55.5% | -26.8% (active) | 6.26% (active)
C=CC(=O)N[C@H](Cc1ccc(-c2cc(Cl)cc(Cl)c2)cc1)[C@H](O)[C@@H](O)C(=O)O | 96% | 81.5% | 87% | 99.5% | 80.2% | 63.9% | 91.6% | 95.6% | 106% | 90% | 90% | 98.5% | 86.8% | 81.7% | 101% | 84% | 80.6% | 80.2% | 102%
Cn1c(=O)c2c(ncn2CCC(=O)Nc2ccc(F)cc2)n(C)c1=O | 106% | 94% | 91.5% | 102% | 98.4% | 80.9% | 111% | 97.9% | 114% | 104% | 101% | 105% | 90% | 95% | 110% | 92.9% | 103% | 97.5% | 101%
Fc1ccc(Nc2nnc(-c3ccc(Cl)cc3)o2)cc1 | 98.4% | 94.7% | 102% | 101% | 92.1% | 86.7% | 99.8% | 108% | 106% | 106% | 92.1% | 103% | 85.4% | 137% | 107% | 92.8% | 92.8% | 58.4% | 88.4%
CCNCCCn1c2c(c3ccc([N+](=O)[O-])cc3c1=O)C(=O)c1cc(OC)cnc1-2 | -12% (active) | -11% (active) | -23.8% (active) | 10.6% | -73.3% (active) | 1.89% (active) | -97.3% (active) | -91% (active) | -31.5% (active) | -27.8% (active) | 8.7% (active) | 1.09% (active) | -85.1% (active) | -27.6% (active) | -61.1% (active) | -58.5% (active) | -89.2% (active) | 3.93% (active) | -4.26% (active)
Fc1ccc(NCc2nnc(-c3ccc(Cl)cc3)o2)cc1 | 81.7% | 70% | 73.6% | 83.2% | 77.8% | 54.3% | 79.8% | 80.1% | 93.9% | 85.5% | 77% | 79.4% | 54.3% | 126% | 78.7% | 69.8% | 77.2% | 74.6% | 49.6%
CC(Cc1ccco1)C(=O)NC(N)=O (stereo unspecified) | 99.3% | 102% | 91.8% | 105% | 108% | 98.4% | 98.6% | 97.4% | 105% | 106% | 98% | 103% | 91.6% | 98.7% | 108% | 92.1% | 102% | 98.9% | 98.8%
O=P(O)(c1ccccc1)c1ccccc1I | 111% | 80% | 84% | 103% | 89.3% | 82.1% | 96.8% | 93.8% | 108% | 96% | 94.7% | 99.3% | 83.4% | 102% | 106% | 90.1% | 92.6% | 94.6% | 97.7%
CC(C)(C)c1nc(-c2ccc(O)c(O)c2)cs1 | 36.3% | 92.6% | 73.1% | 72.1% | 46.9% | 54% | 54.4% | 63.5% | 87.8% | 93.3% | 88.9% | 59.5% | 39.5% | 89.2% | 50% | 54.8% | 104% |  | 44.1%
CC(=O)OC(C)COc1ccc(-c2ccccc2)cc1 (stereo unspecified) | 107% | 86% | 89.6% | 103% | 76.4% | 86.1% | 99.8% | 110% | 104% | 95% | 101% | 104% | 106% | 80.7% | 101% | 94.7% | 92.7% | 99.6% | 100%
Cn1cc(-c2csc(-c3cn(CCCN4CCCCC4)c4ccc(Br)cc34)n2)c2cccnc21 | -78.2% (active) | -72.8% (active) | 63.6% | -45.3% (active) | -80.6% (active) | -8.66% (active) | -33.7% (active) | -71.4% (active) | -86.6% (active) | 37% | 49.6% | -31.3% (active) | -93.9% (active) | 26.7% | -61.1% (active) |  | 79.1% | -23.8% (active) | -46.3% (active)
